“And” between values parts separate entries of the source, which are not always exact repeats. Equal entries are not always repeated. The whole screen tested about 6,400 compounds, of which about 610 (9.5%) were called active. Rule as the data show it: active = activity change below about -70%; inconclusive = no clear call, values can overlap the other calls; inactive = above that. What follows is part of a selection rich in actives, with near analogues and random picks from the rest. The source holds several records for some structures; these can differ, active in one and inactive in another.

The test can be described thus: Toxoplasma gondii ME49Luc growth in HeLa cells, luciferase, no IFN-y, primary screen (AID 1259421). To be noted: T. gondii ME49Luc in HeLa, 72 h, stronger effect = lower value, concentration not given here.
On to `Ic1cc(-c2ccccc2)ncn1`, for which the activity change, negative = inhibition was 1.75% (inactive).

On to `CC(=O)[C@@]1(O)CCC2C3CCC4=CC(=O)CC[C@]4(C)C3CC[C@@]21C` (some centres undefined), for which the activity change, negative = inhibition is 6.92% (inactive) and 3.13% (inactive).

Consider `C[C@@H](Oc1ccc2[nH]nc(/C=C/c3cnn(CCO)c3)c2c1)c1c(Cl)cncc1Cl`, for which the activity change, negative = inhibition was -81.2% (active).

In the case of `CCC(=O)OCC(=O)[C@@]1(OC(=O)CC)[C@@H](C)CC2C3CCC4=CC(=O)C=C[C@]4(C)C3(F)[C@@H](O)C[C@@]21C` (some centres undefined), the activity change, negative = inhibition is -0.442% (inactive).

`O=C1NC(=O)C2(CCOc3ccc(F)cc32)N1` (centres undefined): the activity change, negative = inhibition was 17.5% (inactive).

`CC(=O)Oc1c(C)cc(OCC(O)CNC(C)C)c(C)c1C` (centres undefined): the activity change, negative = inhibition was -4.5% (inactive).

In the case of `C#C[C@]1(O)CC[C@H]2[C@@H]3CCC4=CC(=O)CC[C@@H]4[C@H]3CC[C@@]21C`, the activity change, negative = inhibition was -67.2% (inactive).

In the case of `CCCC[C@H](NC(=O)[C@@H]1[C@@H]2[C@H](CN1C(=O)[C@@H](NC(=O)NC1(CS(=O)(=O)C(C)(C)C)CCCCC1)C(C)(C)C)C2(C)C)C(=O)C(=O)NC1CC1`, the activity change, negative = inhibition was 23.2% (inactive).

In the case of `CCCCC(=O)O[C@]1(C(=O)CO)CCC2C3CCC4=CC(=O)CC[C@]4(C)C3[C@@H](O)C[C@@]21C` (some centres undefined), the activity change, negative = inhibition was 0.149% (inactive) and 0.816% (inactive).

Regarding `C=C1C(=O)CC2CC3OC3(C)CCC3OC3(C)C[C@H](OC(C)=O)C1C2(C)C` (some centres undefined), the activity change, negative = inhibition is -76.2% (active).

Consider `CO/N=C(/C(=O)NC1C(=O)N2C(C(=O)O)=C(CSc3nnnn3C)CSC12)c1csc(N)n1` (centres undefined), for which the activity change, negative = inhibition is 8.82% (inactive).

In the case of `Nc1nc(F)nc2c1ncn2[C@@H]1O[C@H](CO)[C@@H](O)[C@@H]1O`, the activity change, negative = inhibition is -26.8% (inactive).

As for `COC(=O)C1=C(C)NC(C)=C([N+](=O)[O-])[C@@H]1c1ccccc1C(F)(F)F`, the activity change, negative = inhibition was 1.1% (inactive).

As to `COc1nc(N)nc2c1ncn2[C@@H]1O[C@H](CO)[C@@H](O)[C@@H]1O`, the activity change, negative = inhibition is -2.56% (inactive) and 14.5% (inactive).

As for `CCC(CC)C(c1ccc(Nc2nc3ccccc3s2)cc1)n1cncn1` (centres undefined), the activity change, negative = inhibition is 4.5% (inactive).

As to `NC(N)=Nc1nc(CSCC/C(N)=N\S(N)(=O)=O)cs1`, the activity change, negative = inhibition is 15.8% (inactive) and 7.35% (inactive).

On to `CCCCCCCCCCCCCCCCCCc1ccc(C(=O)/C=C/C(=O)O)cc1`, for which the activity change, negative = inhibition is 11.8% (inactive).

With `C=CC(=O)Nc1ccc2ncnc(Nc3cccc(Br)c3)c2c1`, the activity change, negative = inhibition is -18.1% (inactive).

`O=c1[nH]c(=O)c2ccccc2o1`: the activity change, negative = inhibition was 7.04% (inactive) and -95.9% (active).

For `Cc1cc(-c2ncc(CC(=O)Nc3ccc(-c4cnccn4)cn3)cc2C)ccn1`, the activity change, negative = inhibition was 5% (inactive).

As to `CCCOc1ccc(S(=O)(=O)N2CCN(CCO)CC2)cc1-c1nc2c(CCC)cn(CC)c2c(=O)[nH]1`, the activity change, negative = inhibition is 0.0881% (inactive).

On to `C[C@H]1[C@H](C)CC[C@]2(C(=O)O)CC[C@]3(C)C(=CCC4[C@@]5(C)C[C@@H](O)[C@H](O)[C@@](C)(CO)C5[C@H](O)C[C@]43C)[C@H]12` (some centres undefined), for which the activity change, negative = inhibition was -87.6% (active).

On to `COc1ccc2oc3ccccc3c(=O)c2c1`, for which the activity change, negative = inhibition was 118% (inactive).

With `CC(Cc1ccc(O)c(O)c1)C(C)Cc1ccc(O)c(O)c1` (centres undefined), the activity change, negative = inhibition was 5.71% (inactive).

For `CC[C@]1(O)CC2CN(CCc3c([nH]c4ccccc34)[C@@](C(=O)OC)(c3cc4c(cc3OC)N(C)[C@H]3[C@@](O)(C(=O)OC)[C@H](OC(C)=O)[C@]5(CC)C=CCN6CC[C@]43[C@@H]65)C2)C1` (some centres undefined), the activity change, negative = inhibition was -90.8% (active).

For the molecule `CC(C)(C)CC(=O)OCC(=O)[C@@]1(O)CCC2C3CCC4=CC(=O)C=C[C@]4(C)C3[C@@H](O)C[C@@]21C` (some centres undefined), the activity change, negative = inhibition is -8.37% (inactive).

With `CC1(C)O[C@@H]2CC3C4C[C@H](F)C5=CC(=O)C=C[C@]5(C)[C@@]4(F)[C@@H](O)C[C@]3(C)[C@]2(C(=O)CO)O1` (some centres undefined), the activity change, negative = inhibition was -11.6% (inactive).

`c1ccc(-c2cc3ccccc3[nH]2)cc1`: the activity change, negative = inhibition is 106% (inactive).

`C[C@@H]1CN(Cc2ncccn2)C[C@H]1c1nc2c(cnn2C2CCOCC2)c(=O)[nH]1`: the activity change, negative = inhibition is 4.49% (inactive).

For `CC(=O)OCC(=O)[C@H]1CC[C@H]2[C@@H]3CCC4=CC(=O)CC[C@]4(C)[C@H]3CC[C@]12C`, the activity change, negative = inhibition was -73.9% (active) and -75.9% (active).

As for `N[C@@H](CSCC(=O)O)C(=O)O`, the activity change, negative = inhibition is 14.1% (inactive).

As to `CC(C)CC1C(=O)N2CCCC2C2(O)OC(NC(=O)C3C=C4c5cccc6[nH]c(Br)c(c56)CC4N(C)C3)(C(C)C)C(=O)N12` (centres undefined), the activity change, negative = inhibition is 18.4% (inactive).

For the molecule `CCCCCN(CCCOC)C(=O)[C@@H](CCC(=O)O)NC(=O)c1ccc(Cl)c(Cl)c1`, the activity change, negative = inhibition was 5.05% (inactive).

As for `C=C1/C(=C\C=C2/CCC[C@]3(C)[C@@H]([C@H](C)CCCC(O)(C(F)(F)F)C(F)(F)F)CC[C@@H]23)C[C@@H](O)C[C@@H]1O`, the activity change, negative = inhibition is 7.67% (inactive).

Consider `Cn1[nH]c(=O)c(=O)[nH]c1=S`, for which the activity change, negative = inhibition is 14.6% (inactive).

Take `COc1cc(Nc2ncc(F)c(Nc3ccc4c(n3)N(COP(=O)(O)O)C(=O)C(C)(C)O4)n2)cc(OC)c1OC`: the activity change, negative = inhibition was -77% (active).

With `COc1cc(C(=O)NC2CCCNC2)cc(OC)c1OC` (centres undefined), the activity change, negative = inhibition was 25.6% (inactive).

Regarding `Nc1c2c(nc3ccccc13)CCCC2O` (centres undefined), the activity change, negative = inhibition is 8.95% (inactive).

As to `Cc1c(I)c(=O)n(-c2ccccc2)n1C`, the activity change, negative = inhibition was 9.68% (inactive).

Take `COc1cccc(Nc2c(C(N)=O)cnc3c(C)cc(S(=O)(=O)c4cccc(C(=O)N(C)C)c4)cc23)c1`: the activity change, negative = inhibition was -9.54% (inactive).

Take `CC(C)C[C@H](NC(=O)[C@H](Cc1ccccc1)NC(=O)c1cnccn1)B(O)O`: the activity change, negative = inhibition is -73.2% (active) and -72% (active).

For the molecule `Cc1oc2nc3c(c(NC(=O)CN4CCCC4=O)c2c1C)CCCC3`, the activity change, negative = inhibition is 1.4% (inactive).

As for `COC(=O)[C@]12CCC(C)(C)C[C@@H]1[C@@H]1C(=O)C=C3[C@]4(C)C=C(C#N)C(=O)C(C)(C)[C@@H]4CC[C@@]3(C)[C@]1(C)CC2`, the activity change, negative = inhibition is -87.4% (active).

On to `CN(C)CCOc1ccc(/C(=C(/CCCl)c2ccccc2)c2ccccc2)cc1`, for which the activity change, negative = inhibition is -77.6% (active) and -84.8% (active).

Take `CO/N=C(\C(=O)N[C@@H]1C(=O)N2C(C(=O)O)=C(C[n+]3ccn4ncccc43)CS[C@H]12)c1nsc(N)n1`: the activity change, negative = inhibition is 12% (inactive).

Turning to `COC(=O)C[C@H]1C(C)(C)C(=O)[C@@H]2CC3C4=CC(=O)O[C@@H](c5ccoc5)[C@]4(C)CCC3[C@@]1(C)C2=O` (some centres undefined), the activity change, negative = inhibition was 6.27% (inactive).

Turning to `Oc1ccc(-c2nc3cc(O)cc(Br)c3o2)cc1`, the activity change, negative = inhibition was -55.9% (inactive).

On to `Cc1oc(=O)oc1COC(=O)C1=C([C@H]2CCCO2)S[C@@H]2[C@@H]([C@@H](C)O)C(=O)N12`, for which the activity change, negative = inhibition was 16.9% (inactive).

Consider `Cc1ccc(CC2(O)CCN(CCOc3ccc(O)cc3)CC2)cc1`, for which the activity change, negative = inhibition is -6.15% (inactive) and -9.12% (inactive).

With `Cc1cn(-c2cc(NC(=O)c3ccc(C)c(Nc4nccc(-c5cccnc5)n4)c3)cc(C(F)(F)F)c2)cn1`, the activity change, negative = inhibition was -85.2% (active) and -76.5% (active).

As for `O=C(O)c1cc(N=Nc2ccc(O)c(C(=O)O)c2)ccc1O`, the activity change, negative = inhibition is 7.94% (inactive).

For `CC(=O)O[C@]1(C(C)=O)CCC2C3C=C(C)C4=CC(=O)CC[C@]4(C)C3CC[C@@]21C` (some centres undefined), the activity change, negative = inhibition was 9.66% (inactive).

Consider `Cc1onc(-c2ccccc2)c1C(=O)N[C@@H]1C(=O)N2[C@@H](C(=O)O)C(C)(C)S[C@@H]12`, for which the activity change, negative = inhibition is 3.42% (inactive).

Consider `N[C@@H]1CN(c2c(F)cc3c(=O)c(C(=O)O)cn([C@@H]4C[C@@H]4F)c3c2Cl)CC12CC2`, for which the activity change, negative = inhibition was -6.27% (inactive).

Turning to `NC(=O)Nc1sc(-c2ccc(F)cc2)cc1C(N)=O`, the activity change, negative = inhibition is 12.6% (inactive).

For `CN1CCN(c2ccc(OC(F)(F)F)c(Nc3ncc4c(n3)-c3c(c(C(N)=O)nn3CCO)CC4)c2)CC1`, the activity change, negative = inhibition is -90.8% (active).

On to `COc1cc(-c2ncn(/C=C\C(=O)OC(C)C)n2)cc(C(F)(F)F)c1`, for which the activity change, negative = inhibition is -86.8% (active).

Take `O=C(O)COCCN1CCN([C@H](c2ccccc2)c2ccc(Cl)cc2)CC1`: the activity change, negative = inhibition is -64.2% (inactive).

Regarding `NC(=O)CC[C@H](NC(=O)Cc1ccccc1)C(=O)O`, the activity change, negative = inhibition was 16.1% (inactive).

On to `O=C(/C=C/c1ccccc1)NC(NC(=S)Nc1ccc(Cl)cc1)C(Cl)(Cl)Cl` (centres undefined), for which the activity change, negative = inhibition is -82.6% (active).

Consider `CO[C@H]1CC(O[C@@H]2/C(C)=C/C[C@@H]3C[C@@H](C[C@]4(CC[C@H](C)[C@@H](C5CCCCC5)O4)O3)OC(=O)[C@@H]3C=C(C)/C(=N/O)[C@H]4OC/C(=C\C=C\[C@@H]2C)[C@]43O)O[C@@H](C)C1O` (some centres undefined), for which the activity change, negative = inhibition was -64.5% (inactive) and -40.6% (inactive).

For the molecule `CC(C)n1cnc2c(NCc3ccccc3O)nc(NCCCO)nc21`, the activity change, negative = inhibition is 1.44% (inactive).

In the case of `Cc1cc(C)c(CNC(=O)c2cc(-c3ccc(CN4CCOCC4)cc3)cc3c2cnn3C2CCCC2)c(=O)[nH]1`, the activity change, negative = inhibition was -31% (inactive).

Turning to `CCCCNCC1COc2ccccc2O1` (centres undefined), the activity change, negative = inhibition is 0.699% (inactive).

Turning to `Nc1nnnn1-c1ccccc1`, the activity change, negative = inhibition was 6.66% (inactive).

As to `CC(C)N1CCN(c2ccc(C(=O)c3c(-c4ccc(O)cc4)sc4cc(O)ccc34)cc2)CC1`, the activity change, negative = inhibition is -3.21% (inactive) and -13.9% (inactive).

As to `CCCCC(=O)N(Cc1ccc(-c2ccccc2-c2nn[nH]n2)cc1)[C@H](C(=O)O)C(C)C`, the activity change, negative = inhibition is -0.624% (inactive) and 4.63% (inactive).

In the case of `NC(=O)c1ccc(-c2nc(-c3ccc4c(c3)OCCO4)c(-c3ccccn3)[nH]2)cc1`, the activity change, negative = inhibition is 25.7% (inactive) and -23.2% (inactive).

As to `COc1cc(O)ccc1C(C)=O`, the activity change, negative = inhibition is -6.96% (inactive).

With `CCc1cnc(N2CCC(c3nc(COc4ccc(-n5cnnn5)cc4)cs3)CC2)nc1`, the activity change, negative = inhibition was -26.5% (inactive).

As to `COc1cccc(CCc2ccccc2OCC[C@@H]2C[C@@H](O)CN2C)c1`, the activity change, negative = inhibition is -6.08% (inactive) and -38.5% (inactive).

In the case of `COC(=O)[C@@H]1CC(=O)O[C@H](C)C/C=C/C=C/[C@H](O)[C@H](C)C[C@H](CC=O)[C@H](OC2O[C@H](C)[C@@H](OC3C[C@@](C)(O)[C@@H](OC(=O)CC(C)C)[C@H](C)O3)[C@H](N(C)C)[C@H]2O)[C@H]1OC` (some centres undefined), the activity change, negative = inhibition is -63.5% (inactive).

Take `Cc1c(C)c2c(c(C)c1OC(=O)CCC(=O)O)CC[C@@](C)(CCC[C@H](C)CCC[C@H](C)CCCC(C)C)O2`: the activity change, negative = inhibition is 19.4% (inactive).

`CC(=O)Oc1ccc2c(c1C(C)C)CCC1C(C)(C)CCC[C@]21C` (some centres undefined): the activity change, negative = inhibition was -4.41% (inactive).

The values above are taken from PubChem BioAssay AID1259421 (Broad Institute, 2018).
